The values that follow come from ChEMBL document CHEMBL3988442, “University of Dundee, Small-Polar-MMV Screening Library” (2021).

Common to all, as to set-up: scale not given: direction of the effect not stated beside the values
Test [1] addresses Protein translocase subunit SecA (Escherichia coli (strain K12)) (UniProt P10408). The test is described as follows: Assay to Identify E. coli SecA ATPase Inhibitors. The note with it: 30 µM. The class given is functional.
Test [2] deals with T1, Ubiquitin-activating enzyme e1, putative (Leishmania donovani (strain BPK282A1)) (UniProt E9BSI1).
T1 sequence (whole entry): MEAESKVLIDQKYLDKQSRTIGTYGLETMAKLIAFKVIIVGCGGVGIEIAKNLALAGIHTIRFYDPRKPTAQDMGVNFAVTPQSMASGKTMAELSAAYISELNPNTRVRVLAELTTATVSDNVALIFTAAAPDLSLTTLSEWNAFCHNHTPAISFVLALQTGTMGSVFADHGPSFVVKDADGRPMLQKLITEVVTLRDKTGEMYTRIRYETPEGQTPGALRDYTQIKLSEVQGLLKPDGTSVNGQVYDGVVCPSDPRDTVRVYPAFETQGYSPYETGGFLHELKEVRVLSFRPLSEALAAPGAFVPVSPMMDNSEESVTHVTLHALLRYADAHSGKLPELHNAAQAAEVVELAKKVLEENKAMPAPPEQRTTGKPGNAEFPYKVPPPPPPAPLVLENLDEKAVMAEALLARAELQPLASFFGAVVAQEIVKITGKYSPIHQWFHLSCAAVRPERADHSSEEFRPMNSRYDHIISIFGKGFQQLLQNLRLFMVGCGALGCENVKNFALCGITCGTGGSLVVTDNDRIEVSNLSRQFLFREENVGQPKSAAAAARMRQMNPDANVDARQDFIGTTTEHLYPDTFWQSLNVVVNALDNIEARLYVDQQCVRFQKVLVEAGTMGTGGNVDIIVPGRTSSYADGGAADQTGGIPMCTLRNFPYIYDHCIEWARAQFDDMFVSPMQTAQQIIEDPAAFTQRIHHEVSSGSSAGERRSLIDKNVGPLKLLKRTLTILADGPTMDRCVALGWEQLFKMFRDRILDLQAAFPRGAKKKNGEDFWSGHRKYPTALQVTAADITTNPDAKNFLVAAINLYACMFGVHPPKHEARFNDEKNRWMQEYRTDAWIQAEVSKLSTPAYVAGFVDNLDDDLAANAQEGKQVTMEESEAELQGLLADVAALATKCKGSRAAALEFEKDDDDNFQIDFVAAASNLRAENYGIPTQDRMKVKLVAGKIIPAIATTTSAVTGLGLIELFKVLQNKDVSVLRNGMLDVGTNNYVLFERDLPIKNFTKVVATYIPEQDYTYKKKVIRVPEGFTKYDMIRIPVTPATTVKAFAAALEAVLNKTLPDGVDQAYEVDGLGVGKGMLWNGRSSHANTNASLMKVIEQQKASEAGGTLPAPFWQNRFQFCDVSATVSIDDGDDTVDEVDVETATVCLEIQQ
Nature of the test: Leishmania donovani Ubiquitin Activating Enzyme (LdE1). Format: functional. The note with it: 30 µM.

In test [3] the target is AMP-activated protein kinase, AMPK (Homo sapiens) (UniProt P54646+O43741+P54619+Q9UGJ0+Q9Y478+Q13131+Q9UGI9). Nature of the test: AMP-dependent Kinase enzyme assay. An in vitro enzyme assay that detects ADP turnover that is directly proportional to AMPK activity. This uses naive AMPK that is activated during the assay with MK-8722. The class given is functional. The settings on record: 30 µM.

The target of test [4] is Sialic acid-binding Ig-like lectin 9 (Homo sapiens) (UniProt Q9Y336). Nature of the test: Hs-Siglec9 ALPHAscreen SOP 20170721. The settings on record: 10 µM. On the technique in general: In Alpha technology, singlet oxygen from a donor bead excites a nearby acceptor bead.
Chain of Sialic acid-binding Ig-like lectin 9 (Homo sapiens) (Q9Y336 whole entry): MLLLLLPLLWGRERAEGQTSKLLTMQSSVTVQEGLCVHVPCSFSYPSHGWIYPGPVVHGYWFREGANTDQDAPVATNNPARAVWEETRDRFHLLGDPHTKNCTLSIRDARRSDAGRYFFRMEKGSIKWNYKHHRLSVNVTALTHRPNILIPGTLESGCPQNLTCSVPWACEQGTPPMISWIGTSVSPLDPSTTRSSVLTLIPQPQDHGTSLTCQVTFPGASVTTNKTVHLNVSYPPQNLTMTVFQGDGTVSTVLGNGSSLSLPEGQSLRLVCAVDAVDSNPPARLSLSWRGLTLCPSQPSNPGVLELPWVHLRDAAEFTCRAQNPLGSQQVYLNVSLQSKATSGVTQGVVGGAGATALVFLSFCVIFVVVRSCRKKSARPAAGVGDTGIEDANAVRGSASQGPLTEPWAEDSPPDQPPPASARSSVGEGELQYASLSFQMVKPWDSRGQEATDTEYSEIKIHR
The subject of a further test is Trypanosoma cruzi. The test is described as follows: Trypanosoma cruzi phosphomannomutase and mannose-1-phosphate guanylyltransferase assay. The class given is functional. The settings on record: 10 µM.
The target in test [5] is T2, Arginase-2, mitochondrial (Homo sapiens) (UniProt P78540).
T2 sequence (whole entry): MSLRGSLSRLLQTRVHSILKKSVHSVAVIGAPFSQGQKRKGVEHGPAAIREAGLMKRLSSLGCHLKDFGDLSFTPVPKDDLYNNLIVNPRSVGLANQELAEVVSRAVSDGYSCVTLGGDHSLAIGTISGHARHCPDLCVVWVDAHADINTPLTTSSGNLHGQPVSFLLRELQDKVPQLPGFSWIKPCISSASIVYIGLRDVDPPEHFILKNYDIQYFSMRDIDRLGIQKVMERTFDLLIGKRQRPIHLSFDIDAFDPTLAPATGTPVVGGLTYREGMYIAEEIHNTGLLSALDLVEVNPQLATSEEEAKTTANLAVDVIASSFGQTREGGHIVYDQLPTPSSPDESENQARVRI
Nature of the test: in vitro enzyme assay to detect the production of urea directly proportional to the activity of Arginase II. Also: in the data most compounds retested in dose-response had high values. Format: functional. The note with it: 33.3 µM.

Test [6] addresses T3, Proteasome subunit beta (Trypanosoma cruzi) (UniProt O96673).
T3 sequence (whole entry): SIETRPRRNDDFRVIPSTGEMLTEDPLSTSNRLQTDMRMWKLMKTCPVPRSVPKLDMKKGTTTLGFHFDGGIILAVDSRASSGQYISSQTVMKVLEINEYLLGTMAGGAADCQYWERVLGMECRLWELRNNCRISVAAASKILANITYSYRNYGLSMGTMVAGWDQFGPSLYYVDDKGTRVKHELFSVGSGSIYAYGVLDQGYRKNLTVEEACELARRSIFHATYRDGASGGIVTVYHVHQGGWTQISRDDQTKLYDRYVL
The test is described as follows: Trypanosoma cruzi proteasome chymotrypsin-like activity (TcProtChymo) assay. Also: in the data most compounds retested in dose-response had high values. The settings on record: 9.37 µM. Format: functional.

A further test is filed under the species Homo sapiens. The test is described as follows: To identify inhibition of the IFN signalling (Jak-Stat) pathway via expression of an eGFP reporter gene under the control of an IFN-stimulated response element (ISRE) containing MxA promoter. The settings on record: 30 µM. Format: functional. On the technique in general: A reporter such as luciferase makes a cellular process visible.

For test [7], the target named is T4, Tyrosyl-tRNA synthetase, putative (Trypanosoma cruzi (strain CL Brener)) (UniProt Q4DSP6).
T4 sequence (whole entry): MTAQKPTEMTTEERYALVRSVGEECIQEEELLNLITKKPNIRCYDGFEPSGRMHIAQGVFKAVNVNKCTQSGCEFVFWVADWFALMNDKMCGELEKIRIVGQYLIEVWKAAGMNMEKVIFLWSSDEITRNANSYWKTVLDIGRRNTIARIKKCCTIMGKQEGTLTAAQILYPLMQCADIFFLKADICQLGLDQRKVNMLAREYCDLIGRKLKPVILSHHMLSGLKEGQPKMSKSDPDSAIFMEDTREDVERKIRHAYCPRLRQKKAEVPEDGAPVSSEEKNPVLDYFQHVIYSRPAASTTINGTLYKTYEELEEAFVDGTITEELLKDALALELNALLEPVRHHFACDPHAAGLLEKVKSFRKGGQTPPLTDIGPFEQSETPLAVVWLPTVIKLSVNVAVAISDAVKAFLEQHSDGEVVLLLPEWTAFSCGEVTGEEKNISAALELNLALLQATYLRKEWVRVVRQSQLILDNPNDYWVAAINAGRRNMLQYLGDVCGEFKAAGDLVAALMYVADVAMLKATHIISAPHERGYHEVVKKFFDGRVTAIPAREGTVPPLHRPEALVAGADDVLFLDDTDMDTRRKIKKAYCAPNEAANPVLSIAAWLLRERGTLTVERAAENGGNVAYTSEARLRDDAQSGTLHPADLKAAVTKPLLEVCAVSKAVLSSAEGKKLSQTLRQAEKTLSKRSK
The test is described as follows: Trypanosoma cruzi tyrosyl tRNA synthetase (TcYRS) _High Tyrosine SOP. Also: in the data most compounds retested in dose-response had high values. The class given is functional. The settings on record: 30 µM.

The target of test [8] is T4, Tyrosyl-tRNA synthetase, putative (Trypanosoma cruzi (strain CL Brener)). The test is described as follows: Trypanosoma cruzi tyrosyl tRNA synthetase (TcYRS) SOP. Format: functional. The note with it: 30 µM.
Test [9] has as its target Chromo domain-containing protein 1 (Saccharomyces cerevisiae (strain ATCC 204508 / S288c) (Baker's yeast)) (UniProt P32657). Nature of the test: ScCHD-1 Enzyme Inhibition Assay. Also: in the data most compounds retested in dose-response had high values. The settings on record: 30 µM. The class given is functional.

For some of these results: Potency and affinity values are given separately.

Chain of Protein translocase subunit SecA (Escherichia coli (strain K12)) (P10408 whole entry): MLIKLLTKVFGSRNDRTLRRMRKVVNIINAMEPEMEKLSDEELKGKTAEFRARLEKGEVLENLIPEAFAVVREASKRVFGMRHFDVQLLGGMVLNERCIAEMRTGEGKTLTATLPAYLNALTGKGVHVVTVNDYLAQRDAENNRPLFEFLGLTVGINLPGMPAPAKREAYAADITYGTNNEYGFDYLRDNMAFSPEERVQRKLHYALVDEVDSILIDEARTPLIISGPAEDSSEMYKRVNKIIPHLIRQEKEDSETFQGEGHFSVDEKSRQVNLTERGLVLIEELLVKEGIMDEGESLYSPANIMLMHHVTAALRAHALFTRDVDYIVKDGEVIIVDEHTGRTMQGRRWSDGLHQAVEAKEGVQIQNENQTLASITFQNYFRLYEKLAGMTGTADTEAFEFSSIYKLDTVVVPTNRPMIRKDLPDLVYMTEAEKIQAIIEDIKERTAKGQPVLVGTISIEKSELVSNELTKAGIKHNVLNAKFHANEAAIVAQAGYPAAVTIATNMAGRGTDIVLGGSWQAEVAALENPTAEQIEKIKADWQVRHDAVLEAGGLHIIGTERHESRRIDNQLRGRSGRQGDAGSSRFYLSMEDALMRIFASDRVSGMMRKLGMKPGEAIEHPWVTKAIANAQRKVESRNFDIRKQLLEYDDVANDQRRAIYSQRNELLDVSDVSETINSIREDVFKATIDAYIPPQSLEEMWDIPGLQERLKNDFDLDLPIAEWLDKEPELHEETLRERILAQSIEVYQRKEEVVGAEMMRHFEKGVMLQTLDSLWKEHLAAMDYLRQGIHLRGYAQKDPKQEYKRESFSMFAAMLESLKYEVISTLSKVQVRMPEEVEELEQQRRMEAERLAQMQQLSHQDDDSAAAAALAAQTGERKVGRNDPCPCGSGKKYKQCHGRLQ
Chain of Chromo domain-containing protein 1 (Saccharomyces cerevisiae (strain ATCC 204508 / S288c) (Baker's yeast)) (P32657 whole entry, the tested form may be a part): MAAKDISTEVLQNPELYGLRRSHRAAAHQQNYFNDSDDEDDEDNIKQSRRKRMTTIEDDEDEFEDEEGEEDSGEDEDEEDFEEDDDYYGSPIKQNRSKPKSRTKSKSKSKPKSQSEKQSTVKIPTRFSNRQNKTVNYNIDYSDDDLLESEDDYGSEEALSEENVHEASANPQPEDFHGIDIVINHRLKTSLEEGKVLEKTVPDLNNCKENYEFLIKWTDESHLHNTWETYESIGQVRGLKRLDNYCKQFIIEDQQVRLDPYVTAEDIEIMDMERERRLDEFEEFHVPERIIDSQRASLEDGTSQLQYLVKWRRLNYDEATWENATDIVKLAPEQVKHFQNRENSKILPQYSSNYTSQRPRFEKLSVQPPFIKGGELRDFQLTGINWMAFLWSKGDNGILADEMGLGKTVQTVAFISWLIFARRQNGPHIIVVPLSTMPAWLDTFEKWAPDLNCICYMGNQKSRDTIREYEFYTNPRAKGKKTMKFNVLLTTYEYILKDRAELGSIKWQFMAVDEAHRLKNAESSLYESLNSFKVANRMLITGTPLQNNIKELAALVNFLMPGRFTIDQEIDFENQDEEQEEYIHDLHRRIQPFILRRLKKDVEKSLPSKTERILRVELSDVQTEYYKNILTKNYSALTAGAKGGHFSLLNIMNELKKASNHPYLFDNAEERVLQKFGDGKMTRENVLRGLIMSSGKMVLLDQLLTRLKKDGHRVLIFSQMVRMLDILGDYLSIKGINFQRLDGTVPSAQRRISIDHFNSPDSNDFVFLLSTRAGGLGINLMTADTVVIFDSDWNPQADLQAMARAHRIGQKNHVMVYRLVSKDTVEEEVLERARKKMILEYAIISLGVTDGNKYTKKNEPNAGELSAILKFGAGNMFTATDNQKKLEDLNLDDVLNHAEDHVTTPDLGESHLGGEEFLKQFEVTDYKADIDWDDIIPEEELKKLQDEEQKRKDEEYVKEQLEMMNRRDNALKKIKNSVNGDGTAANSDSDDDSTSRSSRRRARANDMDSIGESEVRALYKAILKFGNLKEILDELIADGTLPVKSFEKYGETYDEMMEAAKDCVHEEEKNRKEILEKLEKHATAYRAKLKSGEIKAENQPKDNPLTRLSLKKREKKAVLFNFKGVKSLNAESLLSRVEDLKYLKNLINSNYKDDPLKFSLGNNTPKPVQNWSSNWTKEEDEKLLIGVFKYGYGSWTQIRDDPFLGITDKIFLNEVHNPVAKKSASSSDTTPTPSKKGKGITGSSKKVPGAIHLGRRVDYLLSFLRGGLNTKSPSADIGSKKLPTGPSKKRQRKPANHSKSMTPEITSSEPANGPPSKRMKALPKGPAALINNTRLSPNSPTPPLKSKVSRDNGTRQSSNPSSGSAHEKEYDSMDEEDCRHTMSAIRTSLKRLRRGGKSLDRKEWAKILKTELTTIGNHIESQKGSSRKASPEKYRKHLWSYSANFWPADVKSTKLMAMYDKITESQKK

On to `CC(C)CN1CCCn2nc(CNC(=O)c3cccnc3O)cc2C1`, for which the Percent Effect in test [1] is -5.79%; in test [2], 21.3%; in test [3] it was -6.62%; in test [4] it was 22.5%; in the test with Trypanosoma cruzi it was 6.52%; in [5], 5.73%. In addition, the Percent Effect is 13.2% in [6]; 13.9% in the test listed under Homo sapiens; 6.01% in [7]; 18.5% in [8]; -7.12% in test [9].

With `COc1cccc(N2CCN(CC(O)c3cc(C)ccc3C)CC2)c1` (stereo unspecified), the Percent Effect in test [1] was -1.87%; in [2], 10.5%; in test [3], -6.71%; in test [4], -9.14%; with Trypanosoma cruzi, -8.67%; in test [5], 2.37%. The Percent Effect in test [6] was 18.5%; in the test filed under Homo sapiens, -5.38%; in [7], 7.45%; in test [8], 7.79%; in test [9], -5.09%.

Take `COc1cc(CNCc2c(C)nn(C)c2N(C)C)ccc1C`: the Percent Effect in [1] was -4.67%; in test [2], -5.41%; in test [3], -13.7%; in test [4] it was 2.96%; with Trypanosoma cruzi it was 1.98%; in [5], -6.41%. The Percent Effect in test [6] is 3.06%; in the test listed under Homo sapiens, -2.21%; in test [7] it was 5.42%; in test [8], 1.24%; in [9] it was 0.104%.

In the case of `CC(C)CCN1CCN(Cc2nc(C3CC3)no2)CC1`, the Percent Effect in test [1] is -7.83%; in test [2], -2.7%; in test [3], 1.67%; in test [4], -0.524%; in the test on Trypanosoma cruzi it was 1.17%; in test [5], -0.417%. Also, the Percent Effect in [6] was 9.38%; in the test filed under Homo sapiens it was 2.9%; in test [7] it was 2.97%; in [8], -3.66%; in [9] it was -0.984%.

As for `Cc1cc(C)c(CNC(=O)N2CCN(c3cnccn3)CC2)c(=O)[nH]1`, the Percent Effect in test [1] is -7.87%; in [2] it was 18.4%; in [3], -1.35%; in [4] it was 2.54%; in the test on Trypanosoma cruzi, 6.96%; in [5] it was -1.53%. Also, the Percent Effect in test [6] was 12.2%; in the test listed under Homo sapiens it was 11.3%; in test [7], 3.43%; in [8], 9.76%; in test [9] it was -9.64%.

`Cn1cc(CN2CC[C@H](O)[C@@H]2Cc2ccncc2)cn1`: the Percent Effect is -8.41% in test [1]; 5.41% in test [2]; -33.1% in [3]; -9.45% in test [4]; -0.293% in the test on Trypanosoma cruzi; -0.955% in [5]. For the same molecule, the Percent Effect was 1.66% in test [6]; 26.4% in the test listed under Homo sapiens; -1.08% in [7]; -2.56% in test [8]; 3.16% in [9].

For the molecule `COC(=O)c1cccn1C1CCN(C(=O)c2cc(C)ccc2O)CC1`, the Percent Effect in test [1] is -8.92%; in test [2], 18.2%; in [3], 3.73%; in [4], -0.853%; with Trypanosoma cruzi, -7.12%; in [5], 0.712%. Besides, the Percent Effect in test [6] was 6.25%; in the test filed under Homo sapiens it was 38.3%; in [7], 2.91%; in test [8], 9.76%; in test [9] it was -5.74%.

Consider `C[C@@H]1CN(C2(C(=O)N3CCOCC3)Cc3ccccc3C2)C[C@H](C)O1`, for which the Percent Effect in test [1] was -4.17%; in test [2], -37.5%; in test [3] it was -3.25%; in test [4], 0.729%; in the test on Trypanosoma cruzi it was 0.875%; in test [5], 1.77%. Moreover, the Percent Effect was 8.6% in test [6]; -18.6% in the test listed under Homo sapiens; 5.26% in [7]; 7.69% in test [8]; -3.31% in test [9].

For the molecule `Cc1cnn(CCC(=O)N2CCCC(c3nc(C)no3)C2)c1` (stereo unspecified), the Percent Effect in test [1] is -3.87%; in [2], 24.3%; in test [3], -8.95%; in test [4], -1.06%; in the test with Trypanosoma cruzi, 5.94%; in test [5] it was -4.41%. In addition, the Percent Effect in test [6] was 16.9%; in the test listed under Homo sapiens, 11.1%; in [7] it was 4.43%; in test [8], 23.5%; in [9], -10.1%.

Turning to `CN(Cc1ccco1)C[C@H]1OC[C@@H]2CCN(Cc3cccnc3)C[C@@H]21`, the Percent Effect in [1] was -2.62%; in test [2] it was 10.7%; in test [3], 0.611%; in test [4] it was -1.35%; in the test on Trypanosoma cruzi, 0.772%; in test [5], -51.1%. In addition, the Percent Effect in test [6] was 8.55%; in the test listed under Homo sapiens it was 1.18%; in [7] it was 0%; in test [8], 10%; in test [9], -2.25%.

Consider `CC(=O)Nc1nc(CN2CCCC2Cn2cncn2)cs1` (stereo unspecified), for which the Percent Effect in [1] was -7.57%; in test [2] it was 13%; in test [3], -6.56%; in test [4], 16.5%; in the test with Trypanosoma cruzi it was 10.3%; in test [5], 2.85%. The Percent Effect in test [6] was 9.29%; in the test filed under Homo sapiens, 18.8%; in [7] it was 9.71%; in test [8] it was 26.8%; in [9] it was -12.8%.
